In PubChem BioAssay (NCI):
About 79,000 compounds went through this panel and 15% of them were active in at least one assay; those are over-represented in the sample as a whole. Values without a mark were called inactive. Active and inactive are the calls of the source. Cut-off read from the data, not from the text of the source: active = growth inhibition above about 70%; inactive = the rest.

Experiments:
[1] = NCI Yeast Anticancer Drug Screen. Data for the rad50 strain (AID 155);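 note: 0% = growth of vehicle-only cultures of the same strain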; details: S. cerevisiae rad50 strain growth inhibition; at 50.0 µM; active compounds read high
In short: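 Inhibition values express reduced yeast growth in compound-treated cultures relative to vehicle-treated controls.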

[2] = NCI Yeast Anticancer Drug Screen. Data for the mec2-1 strain (AID 157); details: S. cerevisiae mec2-1 strain, at 50.0 µM, active compounds read high
In short: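 Growth inhibition is read against vehicle-treated controls after compound exposure of the mec2-1 yeast strain, which is defective in DNA damage repair or cell cycle control.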

[3] = NCI Yeast Anticancer Drug Screen. Data for the sgs1 mgt1 strain (AID 161);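 note: 0% = growth of cultures given vehicle only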; details: S. cerevisiae sgs1 mgt1 strain, at 50.0 µM, active compounds read high
In short: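 Percent growth inhibition was derived by comparing compound-exposed mutant yeast with vehicle-exposed cultures. The strain carries alterations in DNA damage repair.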

[4] = NCI Yeast Anticancer Drug Screen. Data for the cln2 rad14 strain (AID 165);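 note: 0% = growth equal to vehicle treated cultures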; details: S. cerevisiae cln2 rad14 strain, at 50.0 µM, active compounds read high
In short: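 Growth inhibition, relative to vehicle-treated controls, is the read-out. The test organism is a yeast strain with defined genetic alterations, cln2 rad14.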

[5] = NCI Yeast Anticancer Drug Screen. Data for the bub3 strain (AID 167); details: S. cerevisiae bub3 mutant strain, at 50.0 µM, active compounds read high
In short: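 Steps: expose the mutant yeast strain to compound; grow alongside vehicle-treated cultures; measure growth; express inhibition against the vehicle cultures.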

[6] = NCI Yeast Anticancer Drug Screen. Data for the mlh1 rad18 strain (AID 175); details: S. cerevisiae mlh1 rad18 strain growth inhibition; at 50.0 µM; active compounds read high
In short: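 Cells of a genetically altered yeast strain, deficient in DNA damage repair, were treated with compound. Their growth was then compared with that of vehicle-treated cultures to give inhibition.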

Row | SMILES | growth inhibition [1] | growth inhibition [2] | growth inhibition [3] | growth inhibition [4] | growth inhibition [5] | growth inhibition [6]
1 | CCN(CC)CCSC(=O)C(O)(c1ccccc1)c1cccc(C)c1 (stereo not drawn) | 9.1% | 10.1% | -2.2% | -11.9% | -1.4% | 10.6%
2 | O=C(O)C1(C(=O)O)CC2C3C=CC(C3)C2C1 (stereo not drawn) | -7.75% | -11.7% | 0.35% | -48.8% | 18.8% | 20.5%
3 | CC(CO)(CO)Nc1ncnc2ccccc12 | -4.5% | -12% | -30.9% | -26.4% | -36.9% | 9.7%
4 | Cc1ccc(NC(=O)OCCOc2c(C(C)C)cccc2C(C)C)c([N+](=O)[O-])c1 | -0.8% | -3.3% | 8.55% | -41.9% | -7.7% | 18.4%
5 | Cc1ccc(S(=O)(=O)OCOS(=O)(=O)c2ccc(C)cc2)cc1 | 23.1% | 22.2% | 4.95% | 3.15% | -34.4% | -25.2%
6 | NC(=O)NC(=O)OCCOC(=O)NC(N)=O | -28.4% | -11.7% | -13.3% | -16.7% | -8.85% | -13.2%
7 | N#CC/C(C#N)=C/OC(=O)c1ccc(Cl)cc1 | 12.2% | -4.5% | -13.3% | -33.5% | -17.9% | -7.15%
8 | CC(C)(C)OC(=O)N1CCc2c([nH]oc2=O)C1 | -1.25% | -8.55% | -3.5% | -17.6% | 10.6% | -3.8%
9 | CCOC(=O)c1c(C)nc(C)nc1N | 0.2% | -2.5% | -9.85% | -41.5% | -22.1% | 2%
10 | Cc1c(CO)[n+](=O)c2ccccc2n1[O-] | 30.4% | 12.6% | 0.45% | -22.6% | 3.4% | 21.7%
11 | O=C(OCC1OC(OCc2ccccc2)C(OC(=O)c2ccccc2)C1OC(=O)c1ccccc1)c1ccccc1 (stereo not drawn) | -10.2% | -6.1% | -2.4% | -3% | -13.5% | -24.1%
12 | CC(=O)OC1CCC2=C3CCC4(C)C(=O)CCC4C3C(O)C2(C)C1 (stereo not drawn) | 0.05% | -2% | -5.3% | -5.2% | -14.3% | -9.5%
13 | CSC1NN=C(CCC(=O)Nc2ccc(C)cc2)O1 (stereo not drawn) | -37.7% | 5.25% | 13% | -21.1% | -3.8% | 12.9%
14 | C=C(C)/C=N/NS(=O)(=O)c1ccc(C)cc1 | -14.6% | 9.65% | 6.7% | -26.1% | -18.1% | 4.9%
15 | CCCCCCCCCCCCCCCCCC(=O)N1CC[N+](C)(C)CC1 | 99.7% (active) | 99.7% (active) | 99.7% (active) | 99% (active) | 99.3% (active) | 99.5% (active)
16 | C/C(=N\NC(=S)Nc1ccc([N+](=O)[O-])cc1S(=O)(=O)O)c1ccccn1 | 12.6% | 20.4% | -5.85% | -2.35% | -0.4% | 22.9%
17 | CCCCCCO[Si](OCCCCCC)(OCCCCCC)OCCCCCC | -35.1% | -32.4% | -10.8% | 17.4% | -17.8% | -17.4%
18 | O=c1cc(CO)oc(C(Nc2cccc(Cl)c2)c2ccccc2)c1O (stereo not drawn) | 34.2% | -4.65% | 23.1% | -15.2% | 10.2% | 21.1%
19 | CC(COC(=O)c1ccc(N)cc1)NC1CCCCC1 (stereo not drawn) | -8.2% | 1.1% | 19.6% | 13.7% | -2.25% | -16.6%

Row | SMILES | growth inhibition [1] | growth inhibition [2] | growth inhibition [3] | growth inhibition [4] | growth inhibition [5] | growth inhibition [6]
20 | O=C1NC(Cc2ccc(O)cc2)C(=O)N2CCCC12 (stereo not drawn) | 1.25% | -3% | -34.6% | 0.4% | -18.2% | -14.2%
21 | COC(=O)/C=C1\CCC2C3CC=C4C=C(N5CCCC5)CCC4(C)C3C(=O)CC12C (stereo not drawn) | -7.6% | 16.1% | 18.6% | -9.6% | -12.4% | -18.2%
22 | CCc1cccc(CC)c1NC(=S)NN | 17.4% | 15.3% | 41.9% | -6% | 24.2% | 5.55%
23 | CC1(C)CN(CCC#N)C(c2ccc([N+](=O)[O-])cc2)O1 (stereo not drawn) | 2.95% | 3.3% | 8.1% | -9.4% | 14% | -14.8%
24 | O=C1OC2(c3ccc(O)cc3Oc3cc(O)ccc32)C2C3CCC(O3)C12 (stereo not drawn) | 52.2% | 38.2% | 42.2% | 27% | 37.2% | 40.4%
25 | O=[N+]([O-])c1ccc(/C=C2/c3ccccc3-c3nc4ccccc4cc32)cc1 | 21.9% | -2.55% | -2.9% | -2.6% | 7.3% | 20.8%
26 | O=S(Nc1ccc(Br)cc1)c1ccccc1 (stereo not drawn) | -3.5% | -0.35% | 5.65% | -8.2% | 3.4% | 1.55%
27 | C=C(C)COC(CCC)OCC(=C)C | 6.85% | 8.1% | -8.45% | 8.85% | -2.3% | 21.1%
28 | COC(=O)[C@]12CCC(C)[C@H](C)[C@H]1C1=CCC3[C@@]4(C)CC[C@H](OC(C)=O)C(C)(C)C4CC[C@@]3(C)C1(C)C(O)C2 (stereo partly drawn) | 23.1% | -22.5% | -8.45% | 8.5% | -0.4% | 21.9%
29 | O=C(Nn1c(-c2ccccc2)nc2ccccc2c1=O)c1ccc([N+](=O)[O-])cc1 | -1.9% | 14.6% | 4.6% | -1% | 17.2% | 13.9%
30 | Cc1nc2ccc(-c3ccccc3)cc2nc1C | -9.25% | 5.7% | -20.9% | 4.45% | -5.05% | 3.7%
31 | CC1CCCCN1Cc1ccccc1COC(=O)c1ccc([N+](=O)[O-])cc1 (stereo not drawn) | 10.6% | -5.05% | 4.8% | -29.1% | 4.05% | 18.6%
32 | CCc1ccccc1OCC1CO1 (stereo not drawn) | 10.9% | 3.5% | 11.2% | 2.2% | -11.9% | 18.2%
33 | N#C/C(=C/NC(=S)Nc1ccc(S(N)(=O)=O)cc1)C(N)=O | -44.8% | -89% | -26.4% | -10.8% | -20.4% | -24.1%
34 | C=C(C)COB(OCC(=C)C)OCC(=C)C | -6.3% | -25.4% | -2.25% | 1.95% | -10.8% | -16.2%
35 | C=CCNC(=O)/C(C)=C(\C)c1ccc(F)cc1 | 4.15% | 6% | 3.2% | -17.7% | 2.5% | -4.7%
36 | CCCNC(=S)N/N=C\C(C)=N\Nc1ccc(Cl)cc1 | 31.4% | 16.2% | 3.15% | 36% | 7.5% | 17.2%
37 | CN(C)c1ccc(-c2ccncc2)cc1 | 21.6% | 15.2% | 18.9% | -11.8% | 17.4% | 17.2%
38 | Cc1ccc2c(c1)N=C(Nc1ccccc1)N=S2(C)=O (stereo not drawn) | 2.95% | -18.7% | 0.45% | -11.7% | -7.55% | -41.5%
